In the supplement of paper PMC10849652:
The full data set covers some 8,800 targets. This sample favours those with a hit. About 0.5% of all pairs of compound and target were hits. A number with no mark means an inactive call.

What was measured:
Experiment in all cases: log2 fold change, soluble protein after heating vs DMSO (PISA); higher = thermal stabilisation; K562 lysate, 10 uM; active = over 0.2 and 3.5 SD of the protein, either way, in both replicates (recomputed)
[1] = compound: CN1CC[C@H](c2c(O)cc(O)c3c(=O)cc(-c4ccccc4Cl)oc23)[C@H](O)C1 [alvocidib]
Outline: (§1)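 Quantification was by TMTpro 16plex LC-MS/MS with equalised channel sums, applied to the supernatant after 21,000xg for 90 min. Samples were crude K562 extract at 1 mg/mL protein in PBS pH 7.4 with 1 mM MgCl2, treated with 10 μM compound for 30 min, heated for 3 min across 48°C-58°C, pooled and brought to 0.5% NP-40 at 4°C. Values are log-two fold changes in thermal stability relative to solvent controls, from duplicates.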

[2] = compound: CN1CCc2c(c3ccccc3n2Cc2ccc(C(=O)NO)cc2)C1 [Tubastatin A]
Outline: as §1

[3] = compound: CNC(=O)C1=CC=CC=C1NC2=NC(=NC=C2Cl)NC3=C(C=C(C=C3)N4CCOCC4)OC
Outline: as §1

[4] = compound: CNC(=O)c1ccc(Nc2ncc(C(F)(F)F)c(NCc3nccnc3N(C)S(C)(=O)=O)n2)cc1 [defactinib]
Outline: as §1

[5] = compound: CNc1nc(-c2ccc3c(N)n[nH]c3c2)cc(N2C[C@@H](C(=O)NC3CCCCC3)CC[C@H]2C)n1
Outline: as §1

[6] = compound: COC(=O)N[C@@H](C)CNc1nccc(-c2cn(C(C)C)nc2-c2cc(Cl)cc(NS(C)(=O)=O)c2F)n1 [encorafenib]
Outline: as §1

[7] = compound: COC(=O)[C@H](CCSC)NC(=O)C1=C(C=C(C=C1)NC[C@H](CS)N)C2=CC=CC=C2
Outline: as §1

[8] = compound: COc1cc(Nc2ncc3c(n2)-c2ccc(Cl)cc2C(c2c(F)cccc2OC)=NC3)ccc1C(=O)O [alisertib]
Outline: as §1

[9] = compound: COc1cc2nc(-c3cc(F)ccc3O)nc(N[C@@H]3CNC[C@H]3C(C)(C)O)c2cc1OC
Outline: as §1

[10] = compound: COc1cc2ncnc(Nc3ccc(F)c(Cl)c3)c2cc1OCCCN1CCOCC1 [gefitinib]
Outline: as §1

[11] = compound: CS(=O)(=O)CCNCc1ccc(-c2ccc3ncnc(Nc4ccc(OCc5cccc(F)c5)c(Cl)c4)c3c2)o1 [lapatinib]
Outline: as §1

[12] = compound: CS(=O)(=O)N1CCN(Cc2cc3nc(-c4cccc5[nH]ncc45)nc(N4CCOCC4)c3s2)CC1 [pictilisib]
Outline: as §1

[13] = compound: C[C@@H](Oc1cc(-c2cnn(C3CCNCC3)c2)cnc1N)c1c(Cl)ccc(F)c1Cl [crizotinib]
Outline: as §1

[14] = compound: C[C@H](C1=CC=C(C=C1)C(=O)NC2=C3C=CNC3=NC=C2)N
Outline: as §1

[15] = compound: C[C@H](Nc1ncnc2nc[nH]c12)c1cc2cccc(Cl)c2c(=O)n1-c1ccccc1 [duvelisib]
Outline: as §1

[16] = compound: Cc1cc(Nc2cc(CN3CCOCC3)c3nc(C)c(Cc4ccc(Cl)cc4F)n3n2)n[nH]1 [gandotinib]
Outline: as §1

[17] = compound: Cc1cc(Nc2cc(N3CCN(C)CC3)nc(Sc3ccc(NC(=O)C4CC4)cc3)n2)n[nH]1 [tozasertib]
Outline: as §1

[18] = compound: Cc1ccc(-n2nc(C(C)(C)C)cc2NC(=O)Nc2ccc(OCCN3CCOCC3)c3ccccc23)cc1 [doramapimod]
Outline: as §1

[19] = compound: Cc1ccc(NC(=O)c2ccc(CN3CC[C@H](N(C)C)C3)c(C(F)(F)F)c2)cc1Nc1nccc(-c2cncnc2)n1 [bafetinib]
Outline: as §1

[20] = compound: Cc1cccc(CC(=O)N2CCc3c2ccc(-c2cn(C)c4ncnc(N)c24)c3F)n1
Outline: as §1

Sequence of UniProt Q15843 (Q15843 whole entry, looked up): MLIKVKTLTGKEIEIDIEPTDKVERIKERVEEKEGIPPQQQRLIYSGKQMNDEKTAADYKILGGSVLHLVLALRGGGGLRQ
Sequence of UniProt Q504Q3 (Q504Q3 whole entry, looked up): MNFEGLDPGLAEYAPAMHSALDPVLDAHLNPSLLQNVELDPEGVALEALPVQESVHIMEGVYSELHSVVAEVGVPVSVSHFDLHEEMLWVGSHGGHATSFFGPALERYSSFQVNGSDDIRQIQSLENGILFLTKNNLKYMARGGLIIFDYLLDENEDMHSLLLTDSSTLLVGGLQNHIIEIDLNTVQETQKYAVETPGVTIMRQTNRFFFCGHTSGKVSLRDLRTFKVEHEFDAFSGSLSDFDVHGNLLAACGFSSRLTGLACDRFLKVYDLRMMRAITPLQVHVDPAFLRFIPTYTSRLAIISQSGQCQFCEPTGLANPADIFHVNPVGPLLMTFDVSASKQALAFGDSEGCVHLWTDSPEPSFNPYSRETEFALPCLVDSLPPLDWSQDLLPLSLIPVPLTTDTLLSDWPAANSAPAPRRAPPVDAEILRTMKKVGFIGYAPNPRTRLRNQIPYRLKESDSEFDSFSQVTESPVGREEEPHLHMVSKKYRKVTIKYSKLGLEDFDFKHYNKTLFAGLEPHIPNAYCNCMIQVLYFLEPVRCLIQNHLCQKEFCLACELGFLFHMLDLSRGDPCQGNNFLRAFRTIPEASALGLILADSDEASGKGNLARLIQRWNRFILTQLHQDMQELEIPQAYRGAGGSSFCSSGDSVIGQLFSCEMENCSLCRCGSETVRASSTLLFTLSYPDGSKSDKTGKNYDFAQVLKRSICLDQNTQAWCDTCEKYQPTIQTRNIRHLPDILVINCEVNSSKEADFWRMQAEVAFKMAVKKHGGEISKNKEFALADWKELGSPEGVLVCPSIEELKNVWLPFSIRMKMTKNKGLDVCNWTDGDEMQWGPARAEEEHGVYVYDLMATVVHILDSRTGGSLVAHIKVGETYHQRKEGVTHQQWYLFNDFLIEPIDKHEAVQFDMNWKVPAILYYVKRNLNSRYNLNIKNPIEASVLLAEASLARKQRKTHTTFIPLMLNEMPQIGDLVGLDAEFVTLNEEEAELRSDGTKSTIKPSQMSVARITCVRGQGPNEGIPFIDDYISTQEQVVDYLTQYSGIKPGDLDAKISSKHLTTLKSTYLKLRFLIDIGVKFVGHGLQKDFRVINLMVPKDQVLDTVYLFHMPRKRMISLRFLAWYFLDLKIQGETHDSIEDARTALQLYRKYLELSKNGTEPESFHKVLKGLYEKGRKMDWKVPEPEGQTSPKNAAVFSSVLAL
Sequence of UniProt Q8N1F7 (Q8N1F7 whole entry, looked up): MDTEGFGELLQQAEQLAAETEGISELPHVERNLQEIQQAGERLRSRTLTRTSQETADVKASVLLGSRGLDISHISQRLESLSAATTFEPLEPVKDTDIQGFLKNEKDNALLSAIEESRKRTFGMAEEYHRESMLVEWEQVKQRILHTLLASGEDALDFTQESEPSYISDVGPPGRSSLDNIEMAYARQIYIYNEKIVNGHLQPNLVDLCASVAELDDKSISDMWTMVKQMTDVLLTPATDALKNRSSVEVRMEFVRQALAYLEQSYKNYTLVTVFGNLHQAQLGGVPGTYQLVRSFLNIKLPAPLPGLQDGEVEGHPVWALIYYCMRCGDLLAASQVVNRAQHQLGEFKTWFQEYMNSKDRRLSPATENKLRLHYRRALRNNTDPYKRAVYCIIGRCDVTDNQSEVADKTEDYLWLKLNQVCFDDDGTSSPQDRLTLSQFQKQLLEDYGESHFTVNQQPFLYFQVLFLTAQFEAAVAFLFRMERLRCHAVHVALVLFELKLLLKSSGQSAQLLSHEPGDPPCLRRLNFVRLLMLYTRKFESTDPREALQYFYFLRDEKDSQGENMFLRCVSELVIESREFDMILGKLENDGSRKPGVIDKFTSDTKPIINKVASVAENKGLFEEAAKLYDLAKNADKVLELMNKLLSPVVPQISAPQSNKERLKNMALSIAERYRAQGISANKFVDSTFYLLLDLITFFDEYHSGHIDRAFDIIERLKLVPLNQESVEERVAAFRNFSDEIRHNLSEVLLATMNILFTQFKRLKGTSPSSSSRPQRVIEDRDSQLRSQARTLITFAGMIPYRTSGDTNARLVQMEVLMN
Sequence of UniProt Q15003 (Q15003 whole entry, looked up): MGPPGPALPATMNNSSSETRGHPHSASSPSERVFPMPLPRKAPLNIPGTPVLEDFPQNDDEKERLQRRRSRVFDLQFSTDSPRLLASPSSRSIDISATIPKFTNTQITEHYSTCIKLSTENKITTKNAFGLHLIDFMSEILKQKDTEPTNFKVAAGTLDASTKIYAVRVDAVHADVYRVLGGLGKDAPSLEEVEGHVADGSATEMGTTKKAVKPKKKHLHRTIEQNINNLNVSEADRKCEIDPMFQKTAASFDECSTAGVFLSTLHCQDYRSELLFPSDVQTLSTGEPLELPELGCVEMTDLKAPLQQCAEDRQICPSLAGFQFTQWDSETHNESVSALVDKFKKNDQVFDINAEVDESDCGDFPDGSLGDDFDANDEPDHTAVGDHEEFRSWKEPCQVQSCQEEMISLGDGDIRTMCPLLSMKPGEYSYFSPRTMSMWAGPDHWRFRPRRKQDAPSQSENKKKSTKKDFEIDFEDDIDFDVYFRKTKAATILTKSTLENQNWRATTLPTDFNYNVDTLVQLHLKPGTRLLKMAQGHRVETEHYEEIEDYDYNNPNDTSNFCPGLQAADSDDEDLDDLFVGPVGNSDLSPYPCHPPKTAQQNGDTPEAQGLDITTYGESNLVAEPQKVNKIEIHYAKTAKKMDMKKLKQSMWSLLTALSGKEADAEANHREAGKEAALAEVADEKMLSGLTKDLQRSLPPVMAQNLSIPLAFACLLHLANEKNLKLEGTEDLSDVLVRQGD
Sequence of UniProt P15559 (P15559 whole entry, looked up): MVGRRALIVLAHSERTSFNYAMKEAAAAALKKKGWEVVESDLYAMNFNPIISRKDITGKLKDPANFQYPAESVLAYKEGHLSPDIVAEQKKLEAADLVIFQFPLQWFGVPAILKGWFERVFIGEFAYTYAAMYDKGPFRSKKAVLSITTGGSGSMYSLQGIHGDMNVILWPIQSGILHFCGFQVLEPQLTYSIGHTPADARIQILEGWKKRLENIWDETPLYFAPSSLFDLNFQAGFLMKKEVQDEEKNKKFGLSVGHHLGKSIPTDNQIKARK
Sequence of UniProt Q969R2 (Q969R2 whole entry, looked up): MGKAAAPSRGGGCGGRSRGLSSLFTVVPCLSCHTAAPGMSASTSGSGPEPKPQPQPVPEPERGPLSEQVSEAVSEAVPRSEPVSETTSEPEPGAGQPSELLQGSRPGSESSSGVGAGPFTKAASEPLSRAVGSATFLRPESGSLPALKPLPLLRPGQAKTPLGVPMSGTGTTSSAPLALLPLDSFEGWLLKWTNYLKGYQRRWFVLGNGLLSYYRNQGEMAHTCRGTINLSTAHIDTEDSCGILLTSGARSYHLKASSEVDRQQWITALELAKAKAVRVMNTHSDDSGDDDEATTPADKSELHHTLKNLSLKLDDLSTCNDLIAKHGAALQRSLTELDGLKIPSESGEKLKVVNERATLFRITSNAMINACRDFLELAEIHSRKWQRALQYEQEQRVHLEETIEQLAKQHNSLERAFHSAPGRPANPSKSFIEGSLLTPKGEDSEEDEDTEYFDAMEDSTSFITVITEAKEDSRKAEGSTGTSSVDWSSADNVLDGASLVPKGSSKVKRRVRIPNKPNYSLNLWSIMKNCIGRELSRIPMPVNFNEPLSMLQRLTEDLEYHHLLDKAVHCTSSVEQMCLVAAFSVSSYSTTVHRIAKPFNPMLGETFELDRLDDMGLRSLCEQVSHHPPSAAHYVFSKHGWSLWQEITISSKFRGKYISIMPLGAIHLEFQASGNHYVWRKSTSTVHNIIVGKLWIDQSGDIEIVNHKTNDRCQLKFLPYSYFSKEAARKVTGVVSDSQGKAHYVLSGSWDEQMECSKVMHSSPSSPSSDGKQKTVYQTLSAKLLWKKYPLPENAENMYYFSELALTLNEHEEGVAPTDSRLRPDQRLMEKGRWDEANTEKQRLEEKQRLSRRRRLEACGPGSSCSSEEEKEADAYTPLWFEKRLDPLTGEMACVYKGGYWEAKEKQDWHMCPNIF
Sequence of UniProt O76041 (O76041 whole entry, looked up): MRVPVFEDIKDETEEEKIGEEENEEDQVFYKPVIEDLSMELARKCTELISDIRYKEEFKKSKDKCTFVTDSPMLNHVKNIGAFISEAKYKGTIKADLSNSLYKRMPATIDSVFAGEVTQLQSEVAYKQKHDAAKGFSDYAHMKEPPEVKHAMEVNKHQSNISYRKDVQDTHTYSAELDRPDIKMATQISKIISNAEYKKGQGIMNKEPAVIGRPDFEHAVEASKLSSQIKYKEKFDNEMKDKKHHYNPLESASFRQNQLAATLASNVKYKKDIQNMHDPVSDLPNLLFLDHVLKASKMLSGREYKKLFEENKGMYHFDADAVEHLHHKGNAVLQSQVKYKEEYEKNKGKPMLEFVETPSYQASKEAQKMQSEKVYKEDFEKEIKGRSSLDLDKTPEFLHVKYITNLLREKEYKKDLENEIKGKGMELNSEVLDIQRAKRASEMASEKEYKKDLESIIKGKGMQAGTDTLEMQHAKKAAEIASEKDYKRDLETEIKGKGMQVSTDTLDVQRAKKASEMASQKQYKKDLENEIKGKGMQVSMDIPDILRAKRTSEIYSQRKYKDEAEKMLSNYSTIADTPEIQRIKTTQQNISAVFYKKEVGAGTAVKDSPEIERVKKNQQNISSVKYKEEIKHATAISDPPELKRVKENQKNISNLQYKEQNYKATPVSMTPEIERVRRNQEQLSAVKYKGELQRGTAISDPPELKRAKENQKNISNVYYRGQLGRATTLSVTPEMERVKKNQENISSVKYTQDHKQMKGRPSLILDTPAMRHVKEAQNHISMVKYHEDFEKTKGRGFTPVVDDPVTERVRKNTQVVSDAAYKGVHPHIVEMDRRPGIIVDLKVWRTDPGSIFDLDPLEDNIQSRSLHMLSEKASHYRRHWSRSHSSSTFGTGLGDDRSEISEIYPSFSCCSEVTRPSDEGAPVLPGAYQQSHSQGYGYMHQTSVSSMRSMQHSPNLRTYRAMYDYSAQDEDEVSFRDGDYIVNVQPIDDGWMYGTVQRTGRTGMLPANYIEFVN

Target | log2 fold change [1] | log2 fold change [2] | log2 fold change [3] | log2 fold change [4] | log2 fold change [5] | log2 fold change [6] | log2 fold change [7] | log2 fold change [8] | log2 fold change [9] | log2 fold change [10] | log2 fold change [11] | log2 fold change [12] | log2 fold change [13] | log2 fold change [14] | log2 fold change [15] | log2 fold change [16] | log2 fold change [17] | log2 fold change [18] | log2 fold change [19] | log2 fold change [20]
NCAPH (UniProt Q15003) | 0.007 | -0.089 | 0.008 | 0.015 | 0.023 | 0.013 | 0.063 | 0.015 | 0.018 | 0.006 | -0.012 | 0.005 | -0.019 | -0.015 | 0.046 | -0.101 | 0 | 0.036 | -0.013 | 0.028
NIFK (UniProt Q9BYG3) | 0.009 | -0.023 | -0.023 | 0 | 0.095 | 0.039 | -0.003 | -0.073 | -0.014 | 0.01 | -0.004 | -0.019 | -0.033 | -0.027 | 0.009 | 0 | 0.036 | -0.009 | -0.026 | 0.064
MT-CYB (UniProt P00156) | -0.326 | 0.078 | -0.027 | 0.091 | 0.129 | 0.036 | -0.093 | -0.131 | 0.062 | 0.102 | -0.054 | -0.025 | -0.126 | -0.856 (active) | 0.094 | 0.568 (active) | -0.074 | -0.05 | 0.05 | 0.385
OSBPL6 isoform 5 (UniProt Q9BZF3) | -0.056 | -0.05 | -0.043 | -0.063 | -0.047 | -0.005 | 0.015 | -0.068 | -0.004 | 0.164 | 0.077 | 0.008 | 0.367 (active) | -0.003 | -0.003 | 0.033 | 0.036 | 0.005 | 0.32 | 0.004
NOC2L (UniProt Q9Y3T9) | -0.009 | -0.066 | 0.043 | 0.121 | 0.257 (active) | 0.048 | -0.02 | 0.01 | 0.06 | -0.03 | -0.049 | -0.012 | -0.077 | -0.004 | -0.074 | -0.037 | -0.015 | 0.03 | -0.137 | 0.09
OSBP2 (UniProt Q969R2) | -0.211 | 0.047 | -0.102 | 0.011 | -0.032 | 0.04 | -0.1 | 0.052 | -0.033 | 0.011 | 0.003 | 0.024 | -0.074 | -0.666 (active) | 0.116 | 0.194 | -0.028 | 0.018 | -0.037 | 0.23
NEBL isoform 2 (UniProt O76041) | -0.079 | 0.07 | 0.012 | 0.011 | 0.023 | 0.009 | -0.043 | -0.024 | -0.003 | 0.037 | 0.003 | 0.044 | 0.059 | -0.135 | -0.046 | 0.094 | -0.018 | -0.018 | 0.105 | 0.073
NQO1 (UniProt P15559) | 0.007 | -0.079 | 0.068 | 0.003 | -0.111 | 0.043 | 0.159 | -0.001 | -0.042 | 0.009 | -0.055 | -0.048 | -0.04 | -0.074 | 0.012 | 0.009 | 0.022 | -0.333 (active) | -0.023 | 0.262 (active)
NEDD8 (UniProt Q15843) | 0.169 | 0.132 | 0.083 | 0.019 | 0.037 | 0.015 | -0.062 | 0.021 | -0.03 | -0.148 | 0.04 | 0.028 | 0.041 | 0.19 | 0.019 | -0.062 | 0.06 | -0.049 | -0.117 | -0.107
NIPSNAP3A (UniProt Q9UFN0) | 0.288 (active) | 0.015 | 0.016 | -0.021 | 0.025 | 0.016 | -0.022 | -0.023 | 0.005 | -0.023 | -0.007 | -0.031 | 0.021 | 0.466 (active) | 0.03 | -0.197 | -0.011 | -0.029 | 0.061 | -0.276 (active)
NUDT4 (UniProt Q9NZJ9) | -0.001 | -0.149 | 0.063 | 0.153 | -0.066 | 0.051 | -0.17 | -0.036 | 0.001 | -0.052 | -0.01 | -0.055 | 0.032 | 0.166 | -0.039 | -0.188 | -0.022 | -0.076 | 0.117 | -0.304 (active)
NTPCR (UniProt Q9BSD7) | 0.007 | -0.163 | 0.055 | 0.009 | 0.027 | 0.005 | -0.007 | 0.007 | 0.058 | -0.057 | -0.003 | -0.028 | -0.071 | 0.031 | -0.003 | -0.094 | -0.028 | 0.011 | -0.044 | -0.052
MYD88 isoform 6 (UniProt Q99836) | 0 | -0.216 | -0.006 | 0.013 | 0.001 | 0.003 | -0.003 | 0.021 | -0.005 | -0.039 | 0.014 | -0.006 | -0.007 | -0.032 | 0.03 | -0.009 | 0.068 | 0.019 | -0.018 | 0
MTMR6 (UniProt Q9Y217) | -0.034 | -0.019 | 0 | -0.042 | -0.047 | 0.028 | -0.092 | 0.022 | 0.004 | -0.053 | 0.017 | 0.025 | -0.037 | 0.071 | 0.02 | -0.024 | 0.014 | 0.056 | 0.001 | -0.113
NUP93 (UniProt Q8N1F7) | -0.006 | -0.085 | -0.013 | 0.023 | -0.097 | 0.029 | 0.027 | 0.01 | -0.007 | 0.014 | -0.011 | -0.029 | -0.03 | -0.027 | -0.03 | -0.158 | 0.015 | 0.022 | -0.054 | 0.07
PAN2 isoform 2 (UniProt Q504Q3) | -0.023 | -0.025 | -0.018 | -0.099 | -0.046 | 0.08 | -0.041 | 0 | -0.043 | -0.044 | -0.044 | 0.045 | -0.085 | 0.003 | 0.041 | -0.053 | 0.27 (active) | 0.09 | -0.108 | 0.084
